Experimental data published in PubChem BioAssay AID933 (National Center for Advancing Translational Sciences (NCATS), 2009).
Records with an inconclusive call do not appear. Activity calls are given as the source filed them. The call rests on the fitted dose curve; in most records, active means well fitted activation curve with a large enough effect in the signal ratio, with a control signal flat; inconclusive means small, poorly fitted or top-dose-only effect, or a change in a side signal; inactive means flat fitted curve, though single readings scatter; the % refers to the signal ratio.
Potency means the concentration at half of the fitted maximal effect.
Wherever activation is given: % of control where 0% means no effect.

These molecules were tested against Thyrotropin receptor (Homo sapiens) (UniProt P16473) (assay: Secondary Concentration-Response Assay for Agonists of the Thyroid Stimulating Hormone Receptor: HTRF Activity Detection). Settings: HEK293-TSHR cells, cAMP HTRF ratio, 30 min; series mostly up to 91.7 µM; activation: at the top concentration.
Sequence of Thyrotropin receptor (Homo sapiens) (P16473 whole entry, looked up): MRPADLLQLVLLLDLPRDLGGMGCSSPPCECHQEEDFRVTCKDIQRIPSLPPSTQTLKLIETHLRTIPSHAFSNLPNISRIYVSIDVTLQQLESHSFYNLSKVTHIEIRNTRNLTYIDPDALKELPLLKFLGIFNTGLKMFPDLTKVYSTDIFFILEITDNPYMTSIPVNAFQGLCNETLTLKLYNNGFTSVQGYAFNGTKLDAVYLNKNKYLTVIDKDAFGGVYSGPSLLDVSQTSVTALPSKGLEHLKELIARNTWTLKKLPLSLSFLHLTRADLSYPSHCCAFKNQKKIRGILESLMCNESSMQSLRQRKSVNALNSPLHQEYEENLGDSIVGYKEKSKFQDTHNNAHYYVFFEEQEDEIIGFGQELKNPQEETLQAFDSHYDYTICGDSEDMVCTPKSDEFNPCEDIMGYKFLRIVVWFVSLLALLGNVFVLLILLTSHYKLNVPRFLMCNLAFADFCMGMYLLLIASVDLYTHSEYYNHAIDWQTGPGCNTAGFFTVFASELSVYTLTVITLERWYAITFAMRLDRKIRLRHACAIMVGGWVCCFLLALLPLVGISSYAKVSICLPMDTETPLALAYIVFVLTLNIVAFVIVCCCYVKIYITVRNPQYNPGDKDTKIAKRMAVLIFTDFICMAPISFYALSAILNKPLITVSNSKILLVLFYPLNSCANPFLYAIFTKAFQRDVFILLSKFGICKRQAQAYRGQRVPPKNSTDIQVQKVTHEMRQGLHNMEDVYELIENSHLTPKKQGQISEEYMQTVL
Outline: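 cAMP accumulation was detected by antibody-based HTRF, excitation 330 nm, emissions 615 and 660 nm. Compounds acted for 30 min at room temperature on stably TSHR-transfected HEK 293 cells, with phosphodiesterase inhibitor RO 20-1724 (100 uM) in the medium.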
In the case of `COc1ccc(C(=O)N(Cc2ccccc2)Cc2cccs2)c(O)c1`, the Potency is reported as 28.2 µM (active).
In the case of `COc1ccc(C(=O)N(Cc2ccccc2)Cc2ccccc2)c(O)c1`, the Potency is reported as 25.1 µM (active).
With `COc1ccc(C2Nc3ccccc3C(=O)N2Cc2ccco2)cc1COc1c(C)cccc1C` (configuration not stated) the “activation” value was 1.67% (inactive).
`Cc1occc1-c1nnc(SCC(=O)Nc2ccccc2)n1C(C)c1ccccc1` (configuration not stated) was tested, and the activation was 0.0209% [at 0.00035 µM] (inactive).
For `O=C(c1ccccc1O)N(Cc1ccco1)Cc1ccco1`, the “activation” value was 6.56% (inactive).
For `CCN(CC)CCN1C(=O)c2ccccc2NC1c1ccc(OC)c(COc2ccc(NC(C)=O)cc2)c1` (configuration not stated), the “activation” value was 2.5% (inactive).
`COc1ccc(CNCc2ccccc2)cc1COc1ccc(NC(C)=O)cc1` was tested, and the “activation” value was 8.06% (inactive).
With `O=C(c1ccc(Br)o1)N(Cc1ccccc1)c1ccccn1` the activation was 0.801% [at 0.00035 µM] (inactive).
For `COc1ccc(C2Nc3ccccc3C(=O)N2c2ccccc2F)cc1COc1ccc(NC(C)=O)cc1` (configuration not stated), the “activation” value was 11.4% (inactive).
For `COc1ccc(C2Nc3ccccc3C(=O)N2Cc2ccco2)cc1COc1ccc(N)cc1` (configuration not stated), the “activation” value was 30.9% (inactive).
In the case of `COc1ccc(C2=Nn3c(nnc3-c3ccccc3OC)SC2)cc1OC`, the “activation” value is reported as 7.27% (inactive).
`COc1ccc(C2Nc3ccccc3C(=O)N2Cc2ccccc2C)cc1COc1ccc(NC(C)=O)cc1` (configuration not stated) was tested, and the “activation” value was 14.3% (inactive).
For `CC1(C)c2ccccc2N2CCC(=O)NC21/C=C/c1ccco1` (configuration not stated), the activation was 0.369% [at 0.00035 µM] (inactive).
In the case of `COc1ccc(CN(Cc2ccccc2)C(=O)c2ccc(O)cc2)cc1COc1ccc(NC(C)=O)cc1`, the Potency is reported as 28.2 µM (active).
For `O=C1C2C3CCCC3=C3CCCC3C2C(=O)N1c1cccc(Cl)c1` (configuration not stated), the “activation” value was 1.67% (inactive).
For `Cc1nn(C)c(C)c1S(=O)(=O)N(CC(=O)Nc1nccs1)c1ccc(C(C)C)cc1`, the activation was 0.117% [at 0.00035 µM] (inactive).
For `Cc1sc2ncn(/N=C/c3cn(-c4ccccc4)nc3-c3ccccc3)c(=O)c2c1C`, the “activation” value was 0.971% (inactive).
In the case of `COc1ccc(N2C(=O)c3ccccc3NC2c2ccc(OC)c(COc3ccccc3F)c2)cc1` (configuration not stated), the “activation” value is reported as 1.29% (inactive).
With `O=C1c2ccccc2NC(c2ccccc2)N1c1ccc(O)cc1` (configuration not stated) the “activation” value was 1.31% (inactive).
In the case of `Cc1ccccc1NC(=O)CSc1nnc(-c2ccoc2C)n1CCc1ccccc1`, the activation is reported as -0.0378% [at 0.00035 µM] (inactive).
`Cc1ccccc1-n1nc(C)c2cc(C(=O)N3CCN(S(=O)(=O)c4ccc(F)cc4)CC3)sc21` was tested, and the activation was 0.202% [at 0.00035 µM] (inactive).
With `COc1ccc(C2Nc3ccccc3C(=O)N2Cc2ccccc2)cc1COc1ccccc1F` (configuration not stated) the “activation” value was 1.32% (inactive).
